Growth data for 34 compounds are collected here from PubChem BioAssay (NCI).

About 83,000 compounds went through this panel and 20% of them were active in at least one assay; those are over-represented in the sample as a whole.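 Negative percent growth values reflect cell death: -40 means 40% of the cells present at the start died, and -100 means all died.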 Activity calls are given as the source filed them. The calls were made as follows: active = growth percent below 10; inactive = the rest.

The test concerns COLO 205 colon. Briefly: NCI-60 one-dose screen, 48 h (100 = growth as untreated, 0 = no growth, -100 = all killed). The conditions noted are these: 10 µM unless noted.
Regarding `CO[C@H](C(=O)O)[C@@H]1Cc2cc3cc(OC4CC(OC5CC(O)C(O)C(C)O5)C(O)C(C)O4)c(C)c(O)c3c(O)c2C(=O)[C@H]1OC1CC(OC2CC(OC3CC(C)(O)C(O)C(C)O3)C(O)C(C)O2)C(O)C(C)O1` (some centres undefined), the growth is -12.5% (active).

For the compound `O=C(Nc1ccc(Cl)cc1)Nc1nccs1`, the growth is 3.09% (active).

Regarding `CCn1cnc2c(Nc3cccc(Cl)c3)nc(N[C@@H]3CCCC[C@@H]3N)nc21`, the growth was -67.6% (active).

`C[C@]12CC[C@H]3[C@@H](CC4SC(N)=NC45C/C(=N/NC(N)=O)CC[C@]35C)[C@@H]1CCC2=O` (some centres undefined): the growth is 35% (inactive).

As for `Fc1ccc(N2COOC3(OOC2)C2CC4CC(C2)CC3C4)cc1`, the growth was 116% (inactive).

Regarding `C[C@@]1(CCCCCCCCCc2ccc(O)cc2)C[C@]2(C)OC(=O)C[C@@H]2OO1`, the growth was 124% (inactive).

With `[Cl][Hg][n]1c(-c2ccco2)nc2ccccc21`, the growth is 121% (inactive).

Turning to `CN1C(=O)N[C@H]2[C@@H]3NC(=O)c4ccc(Br)n4[C@@H]3C[C@]21O`, the growth was -49.5% (active).

Take `C=CC[PH+](c1ccccc1)c1ccccc1.C=CC[PH+](c1ccccc1)c1ccccc1.[Cl][Pt][Cl]`: the growth was 22.2% (inactive).

With `CC[C@H](C)[C@H](NC(=O)C12CC(NC(C)=O)(C1)C2)C(=O)N(C)[C@H](C[C@@H](OC(C)=O)c1nc(C(=O)N[C@@H](Cc2ccccc2)C[C@H](C)C(=O)OC)cs1)C(C)C`, the growth was -31.5% (active).

Turning to `O=C1C=C(N2C3C4CCC(C4)C32)C(=O)C=C1c1ccccc1` (centres undefined), the growth was 115% (inactive).

As to `CCn1c2ccccc2c2cc(C(=O)c3cccc4c3CCCN4)ccc21`, the growth was 102% (inactive).

For the compound `Nc1cc2nc3ccccc3nc2cc1N`, the growth was 106% (inactive).

For the compound `CCOC(=O)C(Cc1ccc(N(CCCl)CCCl)cc1)NC(=O)C(CC(C)C)NC(C)=O` (centres undefined), the growth was -29.3% (active).

Turning to `COc1cc([N+](=O)[O-])c2nc(C)ccc2c1[N+](=O)[O-]`, the growth is 77.6% (inactive).

Turning to `O=C(CC1(O)C(=O)N(Cc2ccccc2)c2ccc(F)cc21)c1ccc(C(=O)NCC2CCC3(CC2)OOC2(CCCCC2)OO3)cc1` (centres undefined), the growth was -63.3% (active).

As for `O=C(CCl)c1ccc([N+](=O)[O-])o1`, the growth is -86% (active).

In the case of `C[S+]1C=Cc2ccccc2C1c1ccc(Cl)cc1` (centres undefined), the growth is 114% (inactive).

In the case of `COC(=O)[C@@H](C)C[C@H](Cc1ccc2ccccc2c1)NC(=O)c1csc([C@@H](C[C@H](C(C)C)N(C)C(=O)[C@@H](NC(=O)[C@H]2CCCCN2C)C(C)C)OC(C)=O)n1`, the growth was -37.9% (active).

Turning to `O=P(N1CC1)(N1CC1)N1CCc2ccccc21`, the growth was 117% (inactive).

Turning to `O=C1Nc2ccccc2C2c3cccn3-c3ccccc3CN12` (centres undefined), the growth is 39.5% (inactive).

`COC(=O)[C@@]1(O)C[C@H]2O[C@]1(C)n1c3ccccc3c3c4c(c5c6ccccc6n2c5c31)C(=O)NC4`: the growth is -66.6% (active).

Consider `NC(=S)c1cn(C2OC(CO)C(O)C2O)c2ncnc(N)c12` (centres undefined), for which the growth is -47% (active).

In the case of `CC[C@H](C)[C@H](NC(=O)c1cccn1C)C(=O)N(C)[C@H](C[C@@H](OC(C)=O)c1nc(C(=O)N[C@@H](Cc2ccccc2)C[C@H](C)C(=O)OC)cs1)C(C)C`, the growth was -69.7% (active).

Turning to `OCc1ccc2c(c1)OCO2`, the growth was 108% (inactive).

In the case of `C[n+]1c(/C=C/c2ccc(N(CCCl)CCCl)cc2)sc2ccccc21`, the growth was 32.2% (inactive).

Regarding `ClCCN(CCCl)Cc1ccc(Nc2ccnc3cc(Cl)ccc23)cc1`, the growth is 50.6% (inactive).

Take `Fc1ccc2c(c1)c(-c1nc(-c3c[nH]c4ncccc34)cs1)cn2CCN1CCOCC1`: the growth is 38.4% (inactive).

In the case of `COc1cc2c(=O)n(C3CCCCCCC3)c3c4cc[nH]c4ncc3c2cc1OC`, the growth is 58.5% (inactive).

`Cn1cc(-c2csc(-c3cn(CCN4CCOCC4)c4ccc(F)cc34)n2)c2cccnc21`: the growth was 15.9% (inactive).

For `O=C(CC1(O)C(=O)Nc2ccc(Br)cc21)c1ccc(C(=O)NCC2CCC3(CC2)OOC2(CCCCC2)OO3)cc1` (centres undefined), the growth is 51.4% (inactive).

Regarding `COc1cc(/C=N/C2=C(C#N)C(c3ccco3)c3c(c4cc(C)ccc4oc3=O)O2)cc(OC)c1OC` (centres undefined), the growth was 118% (inactive).

In the case of `CC1(C)N=C(N)N=C(N)N1c1ccc(CCCCc2ccc(Cl)c(S(=O)(=O)F)c2)c(Cl)c1`, the growth is 36.3% (inactive).

In the case of `CC12CCC3C(CCC4Cc5[nH]c6ccccc6c5CC43C)C1CCC2O` (centres undefined), the growth is 45% (inactive).
